Here are results for seven sequences from publication PMC8384837, “Expanding the binding specificity for RNA recognition by a PUF domain”.

What all share (experiment): yeast three-hybrid, YBZ-1, SC-Leu-His + 0.5 mM 3-AT, 4 days
What all share (settings): tags: N-Gal4 AD-HA kept; label: inside an RPR1-promoter hybrid RNA with tandem MS2 sites; ssRNA

The target in one assay is PUM1 PUF domain R5-KPI (Homo sapiens, UniProt Q14671 828-1176, C1007K;R1008P;Q1011I). In short, it runs like this:
(§1)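 The interaction score is the log change in variant frequency from input to selection. Scores were computed in log2 with a pseudocount of 1 for absent variants, using Illumina sequencing of PCR-amplified repeat regions. The input came from four days on SC-Leu and the selection from four days on SC-Leu-His + 0.5 mM 3-AT. The cells were strain YBZ-1 (LexA–MS2 coat fusion, HIS3 reporter) co-expressing Pumilio-1 PUF domain libraries and matching RNA elements from a centromeric plasmid.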

A further assay has as its target T1, PUM1 PUF domain R6-RVT (Homo sapiens, UniProt Q14671 828-1176, N1043R;Y1044V;Q1047T).
T1 sequence: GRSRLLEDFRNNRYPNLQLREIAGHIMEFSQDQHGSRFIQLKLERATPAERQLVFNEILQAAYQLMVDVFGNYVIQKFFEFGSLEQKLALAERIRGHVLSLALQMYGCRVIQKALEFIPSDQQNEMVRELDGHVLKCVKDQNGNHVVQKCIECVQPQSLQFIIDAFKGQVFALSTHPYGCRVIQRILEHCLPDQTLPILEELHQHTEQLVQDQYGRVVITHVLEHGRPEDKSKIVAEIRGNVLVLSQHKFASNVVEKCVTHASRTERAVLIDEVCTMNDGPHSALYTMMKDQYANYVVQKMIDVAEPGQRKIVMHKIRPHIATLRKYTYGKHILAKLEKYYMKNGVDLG
In short, it runs like this: as §1

For another assay, the target named is PUM1 PUF domain R3-LSQ (Homo sapiens, UniProt Q14671 828-1176, C935L;R936S). In short, it runs like this:
as §1

A further assay concerns the target PUM1 PUF domain R8-KRT (Homo sapiens, UniProt Q14671 828-1176, N1122K;Y1123R;Q1126T). In short, it runs like this: as §1
In the next assay the target is PUM1 PUF domain R8-HHK (Homo sapiens, UniProt Q14671 828-1176, N1122H;Y1123H;Q1126K). The method in brief:
as §1

The target of a further assay is PUM1 PUF domain R1-KMV (Homo sapiens, UniProt Q14671 828-1176, S863K;R864M;Q867V). The method in brief: as §1
For another assay, the target named is T2, PUM1 PUF domain R6-NRK (Homo sapiens, UniProt Q14671 828-1176, Y1044R;Q1047K).
T2 sequence: T1 sequence with R216N, V217R, T220K
The method in brief: as §1

For another assay, the target named is T3, PUM1 PUF domain R6-SFV (Homo sapiens, UniProt Q14671 828-1176, N1043S;Y1044F;Q1047V).
T3 sequence: T1 sequence with R216S, V217F, T220V
In short, it runs like this: as §1

The target in the next assay is PUM1 PUF domain R4-AGY (Homo sapiens, UniProt Q14671 828-1176, N971A;H972G;Q975Y). In short, it runs like this:
as §1

A further assay addresses PUM1 PUF domain R7-GVV (Homo sapiens, UniProt Q14671 828-1176, S1079G;N1080V;E1083V). In short, it runs like this:
as §1

Numbering of substitutions follows the chain as printed.

“GGCUAGAACUAGUGGAUCCCCCGGCGCCCGGCGGCUCGAGCCCGGGUAAGUGUCAAUAGUCUGCAUGCCGCCGGGCGCCAUGCCUGCAGGUCGACUCUAGAAAACAUG”: in the assay with PUM1 PUF domain R5-KPI, the binding signal is 5.02 log2 enrichment (interaction score).
Turning to “GGCUAGAACUAGUGGAUCCCCCGGCGCCCGGCGGCUCGAGCCCGGGUAAGUGCAAAUAGUCUGCAUGCCGCCGGGCGCCAUGCCUGCAGGUCGACUCUAGAAAACAUG”, the binding signal with PUM1 PUF domain R6-RVT is 4.2 log2 enrichment (interaction score).
Take “GGCUAGAACUAGUGGAUCCCCCGGCGCCCGGCGGCUCGAGCCCGGGUAAGUGUAAUUAGUCUGCAUGCCGCCGGGCGCCAUGCCUGCAGGUCGACUCUAGAAAACAUG”: the binding signal in the assay with PUM1 PUF domain R3-LSQ was 4.75 log2 enrichment (interaction score).
In the case of “GGCUAGAACUAGUGGAUCCCCCGGCGCCCGGCGGCUCGAGCCCGGGUAAGCGUAAAUAGUCUGCAUGCCGCCGGGCGCCAUGCCUGCAGGUCGACUCUAGAAAACAUG”, the results for the binding signal with PUM1 PUF domain R8-KRT and with PUM1 PUF domain R8-HHK were 2.71 log2 enrichment (interaction score) and 3.15 log2 enrichment (interaction score), respectively.
“GGCUAGAACUAGUGGAUCCCCCGGCGCCCGGCGGCUCGAGCCCGGGUAAGUGUAAAUCGUCUGCAUGCCGCCGGGCGCCAUGCCUGCAGGUCGACUCUAGAAAACAUG”: in the assay with PUM1 PUF domain R1-KMV, the binding signal is 3.19 log2 enrichment (interaction score).
On to “GGCUAGAACUAGUGGAUCCCCCGGCGCCCGGCGGCUCGAGCCCGGGUAAGUGUAAAUAGUCUGCAUGCCGCCGGGCGCCAUGCCUGCAGGUCGACUCUAGAAAACAUG”, for which the binding signal in the assay with PUM1 PUF domain R6-NRK was 3.68 log2 enrichment (interaction score); with PUM1 PUF domain R6-SFV, 3.58 log2 enrichment (interaction score); with PUM1 PUF domain R8-KRT it was 1.36 log2 enrichment (interaction score); with PUM1 PUF domain R4-AGY, 3.24 log2 enrichment (interaction score).
Take “GGCUAGAACUAGUGGAUCCCCCGGCGCCCGGCGGCUCGAGCCCGGGUAAGUUUAAAUAGUCUGCAUGCCGCCGGGCGCCAUGCCUGCAGGUCGACUCUAGAAAACAUG”: in the assay with PUM1 PUF domain R7-GVV, the binding signal was 2.6 log2 enrichment (interaction score).
